Assay outcomes from PubChem.
IL1B secr inh = inhibitors of inflammasome signaling (IL-1 beta secretion); THP-1 LPS/ATP IL-1B secretion, AlphaLISA, 16 h; active compounds read low; activity change, % at 57.5 µM; actives 4.7% (n = 360,000); AID 743279; in the data active means activity change below about -50%; inconclusive means mostly about -30% to -49%
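Secreted IL-1B measured by AlphaLISA bead assay after 16 h compound exposure of THP-1 cells; compounds (final up to 57.5 uM) added 1 h before LPS (250 ng/mL) and ATP (1.25 mM) stimulation; lower signal means less secretion.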
HT1080-NT tox = kills 2HG-producing HT-1080-NT fibrosarcoma cells; HT-1080-NT fibrosarcoma viability, CellTiter-Glo ATP luminescence, 48 h; Potency, µM (doses to about 46.1 µM), actives largely listed as cytotoxic; actives 1.6% (n = 360,000);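 further: NT is the 2HG producing partner of a matched IDH1 knockdown line; nearly all actives have a fitted effect of over 55% in size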
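Read-out is CellTiter-Glo luminescence after 10 minutes at room temperature, following 48 hours' compound treatment of HT-1080-NT cells (750 cells/well, RPMI, 5% FBS, 37 degrees C).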
TDP1 cell noCPT = qHTS for Inhibitors of human tyrosyl-DNA phosphodiesterase 1 (TDP1): qHTS in cells in absence of CPT; DT40 Tdp1-/- hTDP1 cells, no CPT, ATP luminescence, 48 h; Potency, µM (series often up to 46.2 µM), actives largely listed as inhibitors; actives 15% (n = 420,000); further: nearly all actives have a fitted effect of over 55% in size
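Cells were dispensed at 400 per well, compounds added by pin tool, plates incubated ≥48 hr at 37 °C, then CellTiter-Glo added for 30 min at room temperature before luminescence reading. Line: DT40 Tdp1-/- complemented with hTDP1; camptothecin omitted.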
HT1080 IDH1KD tx = toxicity to HT-1080 IDH1 knockdown cells (counter line) | Potency, µM (highest dose often 46.1 µM), usual class: cytotoxic | HT-1080 IDH1 knockdown viability, ATP luminescence, 48 h | actives 2% (n = 360,000) | AID 686971
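Assay cells: HT-1080 with IDH1 knockdown, 750 per well, RPMI/5% FBS. Exposure: 48 h at 37 °C following 2 h pre-incubation. Read: CellTiter-Glo luminescence; fitted concentration-response, curve class assigned.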
DT40 TDP1 CPT = growth inhibition of DT40 Tdp1-/-;hTDP1 cells with camptothecin (screen for TDP1 inhibitors). actives 12% (n = 420,000). Potency, µM (top dose mostly 46.2 µM), most hits filed as inhibitors. chicken DT40 Tdp1-/-;hTDP1 cells + 20 nM CPT, ATP luminescence, 48 h; further: nearly all actives have a fitted effect of over 55% in size
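Cell growth measured by CellTiter-Glo luminescence after a minimum 48 h, 37 C compound exposure with 20 nM CPT in Tdp1-knockout DT40 cells stably expressing hTDP1, seeded 400/well; qHTS titration format.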
A number is an active result; . = inactive; ? = inconclusive; / = not tested or not shown. Most compounds without a hit are left out; they make up all but 19% or so of the library. Unless noted, the call rests on the fitted dose curve; in most records, active means well fitted curve in the direction sought with a large enough effect; inconclusive means small, poorly fitted or top-dose-only effect, or another doubt; inactive means no such curve, though single readings can be large; an effect the other way counts as inactive or inconclusive.

SMILES | IL1B secr inh | HT1080-NT tox | TDP1 cell noCPT | HT1080 IDH1KD tx | DT40 TDP1 CPT
CC(NC(=O)c1cnc2ccccc2n1)c1ccccc1 (centres undefined) | . | . | ? | . | .
CN1c2ccccc2C(C)(C)C12CCCC(=O)N2 (centres undefined) | . | . | ? | . | 29µM
CC1=C/C(=N\OS(=O)(=O)c2ccccc2)C(C(C)C)=CC1=O | -95 | ? | 2.3µM | ? | 1.6µM
O=C(Cn1ncc2c3ccccc3n(Cc3ccccc3F)c2c1=O)NCCN1CCOCC1 | . | . | ? | . | ?
COc1ccc(-c2csc(-c3c(N)c(C(=O)c4ccccc4)n4ccccc34)n2)cc1 | / | / | ? | / | .
CC(C)(C)OC(=O)C[C@@H]1C/C=C\C[C@@H](CC(=O)N(CCO)Cc2ccccc2)C(=O)N[C@@H](c2ccccc2)COC1=O | . | . | 23µM | . | ?
CCCN1C(=O)C2(c3ccccc31)c1c(oc3ccc(F)cc3c1=O)C(=O)N2CCCOC(C)C (centres undefined) | / | / | ? | / | 21µM
COc1ccccc1C(=O)NNC(=S)NC(=O)c1sc2ccccc2c1Cl | . | . | 8.2µM | ? | 15µM
COc1cc(NC(=O)CSc2ccc(-c3sc(-c4ccccc4)nc3C)nn2)cc(OC)c1 | / | / | 16µM | / | .
Cn1c(=O)n(C)c2cc(NC(=O)c3ccccc3)ccc21 | . | . | ? | . | .
Cc1noc2ncnc(Sc3c(Cl)cccc3Cl)c12 | -114.8 | ? | 16.4µM | ? | 18.4µM
CCN1C(=O)C2(c3ccccc31)c1c(oc3ccccc3c1=O)C(=O)N2CCOC (centres undefined) | / | / | . | / | .
COc1ccc(Cl)cc1Nc1nc(-c2sc(NC(=O)c3ccco3)nc2C)cs1 | . | . | ? | . | ?
CCCCNC(=O)COC(=O)c1ccc(Cl)c(S(=O)(=O)N2CCCC2)c1 | . | . | . | . | .
COc1ccc(N/C(C)=C2/C(=O)C(=O)N(CCO)C2c2ccc(Br)cc2)cc1 (centres undefined) | . | . | ? | . | ?
Cc1ccc(NC(=O)CSc2ccccc2NC(=O)c2ccccc2)cc1Cl | ? | . | 13µM | ? | 14.6µM
C[C@@H]1C=C(C(=O)NCc2ccccc2)O[C@H](OCc2ccc(CO)cc2)C1 | . | . | . | . | .
CC(C)Cn1nc(C(=O)Nc2cccc(C(=O)NC3CC3)c2)c2ccccc2c1=O | . | . | 18µM | . | ?
Fc1ccc2nc(N3CCCC3)sc2c1 | . | . | . | . | .
CC(C)c1ccc2[nH]c3c(c2c1)[C@@H]1CCN2C(=O)CCC[C@H](C3)[C@H]12 | . | . | 15µM | . | 18µM
CC(=O)Nc1ccc(-c2ccnc3c2CC(C)(C(=O)Nc2cccc(C(C)=O)c2)O3)cc1 (centres undefined) | ? | . | 16.4µM | . | ?
CCC(=O)Nc1ccccc1C(=O)OCc1ccc(C(=O)c2ccccc2)cc1 | . | . | ? | . | 20.6µM
COc1ccc(CCC(=O)NCC2CCCCC2)cc1OC | . | . | . | . | .
COc1ccc(-c2nnc(NC(=O)c3cccs3)s2)c(OC)c1 | . | . | 29µM | . | 16µM
COc1ccc(Cn2nnnc2CN(Cc2cc3ccc(C)cc3[nH]c2=O)C2CCCC2)cc1 | . | ? | 13µM | ? | 9.2µM
SMILES | IL1B secr inh | HT1080-NT tox | TDP1 cell noCPT | HT1080 IDH1KD tx | DT40 TDP1 CPT
CON=C1C=C(C)C(=O)C(C)=C1C | . | . | . | . | .
O=S1(=O)c2ccccc2Nc2ccccc21 | -73.4 | . | . | . | .
CCOCCCNC(=O)C(c1ccc(OC)cc1)N(Cc1cccs1)C(=O)c1ccc(NC(C)=O)cc1 (centres undefined) | / | / | 12µM | / | 8.2µM
CCCCN1C(=N)N([C@@H](C)CN2CCC[C@H]2CN2C(N)=NC[C@H]2CC(C)C)C[C@H]1[C@H](C)CC | . | . | 16µM | . | 23µM
Cc1ccc(C(=O)OC/C(O)=C(\C#N)c2nc3ccccc3[nH]2)cc1S(=O)(=O)N1CCOCC1 | . | . | 7.3µM | . | 5.8µM
CCN(C(=O)CSc1nc(C)nc2sc(C)c(C)c12)c1ccc(F)cc1 | . | . | ? | . | .
COc1ccc(NC(=O)COC(=O)c2ccc(Cl)c(S(N)(=O)=O)c2)c([N+](=O)[O-])c1 | . | . | . | . | .
